FBA Mtb inh: inhibits M. tuberculosis FBA enzyme. P9WQA3. purified M. tuberculosis FBA, fluorescence read-out. inhibition, % at 1 µM. actives 2.3% (n = 360,000); in the data active means inhibition above about 27%
Mtb bLac sens: beta-lactam sensitization of Mtb H37Rv; M. tuberculosis H37Rv growth with meropenem, percent inhibition; inhibition, % at 25 µM; actives 0.27% (n = 330,000); AID 434955;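 further: growth measured after seven days incubation then overnight dye step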
UGM FP inh: Mtb UDP-galactopyranose mutase inhibition; purified UGM, fluorescence polarization probe displacement; inhibition, % at 10 µM; AID 504406; actives 0.06% (n = 320,000); P9WIQ1; in the data active means inhibition above about 10%, passing the limit was not always enough; inconclusive means no clear call, values can overlap the other calls
Rv3671c inh: inhibits the M. tuberculosis serine protease Rv3671c | P9WHR9 | inhibition, % at 5.96 µM | actives 0.048% (n = 320,000) | AID 2606; in the data active means inhibition above about 38%;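 further: extracellular domain of Rv3671c used as enzyme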
Target sequence (P9WHR9 whole entry, looked up, the tested form may be a part): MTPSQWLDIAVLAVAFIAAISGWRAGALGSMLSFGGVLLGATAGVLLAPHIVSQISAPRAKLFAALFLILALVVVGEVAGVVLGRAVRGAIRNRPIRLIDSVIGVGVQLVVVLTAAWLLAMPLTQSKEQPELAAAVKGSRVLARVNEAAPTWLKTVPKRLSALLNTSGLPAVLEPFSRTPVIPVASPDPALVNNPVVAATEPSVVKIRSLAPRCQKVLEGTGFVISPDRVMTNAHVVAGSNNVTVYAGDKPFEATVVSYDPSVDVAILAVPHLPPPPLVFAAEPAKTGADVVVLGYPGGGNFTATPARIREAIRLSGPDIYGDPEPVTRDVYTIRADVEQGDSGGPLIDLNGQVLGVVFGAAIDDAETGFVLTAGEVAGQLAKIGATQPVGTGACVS
RecA splice inh: blocks M. tuberculosis RecA intein splicing; AID 2221; actives 0.75% (n = 290,000); inhibition, % (no concentration beside the values); cell-free RecA intein splicing, fluorescence; P9WHJ3; in the data active means inhibition above about 30%; inconclusive means no clear call, values can overlap the other calls
GDH-TPI counter-1: counter-screen for M. tuberculosis FBA inhibitors: GDH-TPI coupled enzymes; GDH-TPI coupled enzyme counterscreen, NADH absorbance; inhibition, % at 4.8 µM; actives 1.2% (n = 360,000); in the data active means inhibition above about 30%
Mtb FBA inh conf: Mtb FBA inhibition, confirmed. shares compounds with FBA Mtb inh. purified M. tuberculosis FBA, fluorescence read-out. inhibition, % at 1 µM. actives 78% (n = 5,600). AID 651616; in the data active means inhibition above about 27%
GDH-TPI counter-2: GDH-TPI inhibition counter-screen for FBA inhibitors | shares compounds with FBA Mtb inh | GDH-TPI coupled enzyme counterscreen, fluorescence | actives 81% (n = 5,600) | inhibition, % at 1 µM; in the data active means inhibition above about 10%
GDH-TPI DR: inhibits GDH-TPI coupling enzymes in dose response | shares compounds with FBA Mtb inh | GDH-TPI coupled enzyme assay, fluorescence, artifact counterscreen | IC50, µM | actives 79% (n = 170)
A number is an active result; i = inactive; ? = inconclusive; nt = no result shown; + = active, no number. Compounds with a hit are over-represented: about 4% of the library has one in this group of screens. Unless noted, how the calls were made is not given here.

SMILES	FBA Mtb inh	Mtb bLac sens	UGM FP inh	Rv3671c inh	RecA splice inh	GDH-TPI counter-1	Mtb FBA inh conf	GDH-TPI counter-2	others
OCc1ccc2c(c1)c(-c1ccc3c(c1)OCCO3)c(-c1ccccc1)n2-c1ccccc1	62	i	i	i	nt	i	i	i	GDH-TPI DR=1.4
Cc1cccc(NC(=O)Cn2c(O)c(N=NC(N)=S)c3ccccc32)c1	35	i	i	i	i	i	187	146
Cc1cscc1-c1nc(NCC2CC2)nc2ccsc12	37.1	nt	nt	nt	nt	i	127.0	100.1
COc1ccccc1-c1cc(NC=O)c2ncc(-c3ccc(S(C)(=O)=O)cc3)n2c1	104	nt	nt	nt	nt	i	+	+
CC(=O)Nc1ccc2[nH]c3ccccc3c2c1	i	i	i	i	nt	i	nt	nt
Cc1c(C)c2c(OCC(=O)N3CCC(C(=O)NCC(C)C)CC3)cc3c(c2oc1=O)CCC(C)(C)O3	51	i	i	i	i	i	i	i
COc1ccccc1-c1oc2ccccc2c1-c1ccc2c(c1)OCO2	i	i	i	i	nt	i	nt	nt
Fc1ccc2nc(Nc3nc4c(F)cc(F)cc4s3)sc2c1	i	i	i	i	i	i	nt	nt
Cc1cccc(NS(=O)(=O)c2nnc(NC(=O)c3ccc(C)c(C)c3)s2)c1	i	i	i	i	nt	i	nt	nt
Cc1ccc(C(=O)NCC(=O)N(C)Cc2ccccc2C)s1	i	nt	nt	nt	nt	i	nt	nt
COc1ccccc1-n1c(C)c(C(=O)O)c2cc(OC)c3ccccc3c21	27	i	i	i	i	i	87	82
COc1ccc(OC)c(/C=N/Nc2nc(C)cc(=O)[nH]2)c1	49	i	i	i	i	i	194	173
COc1cc2c(C(=O)O)c(C)n(-c3ccccc3)c2c2ccccc12	i	i	i	i	i	i	nt	nt
CCCCn1c(=O)[nH]c(=O)c2c(C(=O)OCC)cc(-c3cccs3)nc21	69	i	i	i	i	i	i	i	GDH-TPI DR=1.3
COc1cc(/C=N/NC(=O)C(N)=O)cc(OC)c1O	51	i	i	i	i	i	+	+
Nc1nn2c(-c3ccccc3)cc(=O)[nH]c2c1N=Nc1ccc(Br)cc1	i	nt	nt	nt	nt	i	nt	nt
O=C(O)CSc1nc(-c2ccccc2)c(-c2ccccc2)[nH]1	29	i	i	i	i	i	i	i
COc1cc(S(=O)(=O)N2CCn3cccc3C2C)ccc1NC(C)=O (stereo not given)	i	i	i	i	nt	i	nt	nt
Cc1ccc(S(=O)(=O)N2CCN(C(=O)CN3C(=O)c4ccc([N+](=O)[O-])cc4C3=O)CC2)c(C)c1	i	i	i	i	i	i	nt	nt
O=C(NCCO)c1ccc2[nH]c3ccccc3c2c1	34.7	i	i	i	i	i	i	i
Cc1cc(C)c[n+](C2=C([O-])c3ccccc3C(=O)/C2=N\S(=O)(=O)c2cccs2)c1	i	i	i	i	i	i	nt	nt
CCOC(CCNC(=O)c1cc(-c2cccs2)nc2ccccc12)OCC	95	i	i	i	i	i	+	+
O=C1NC(=O)C(Cc2ccc(O)cc2)N1 (stereo not given)	i	nt	nt	nt	nt	i	nt	nt
COc1ccc(CCNC(=O)CS(=O)(=O)c2cn(CC(=O)N3CCOCC3)c3ccccc23)cc1OC	i	i	i	i	i	i	nt	nt
CC(C)CN(C(=O)COC(=O)c1ccccc1NCc1ccco1)c1c(N)n(Cc2ccccc2)c(=O)[nH]c1=O	31	i	i	i	i	i	152	123
SMILES	FBA Mtb inh	Mtb bLac sens	UGM FP inh	Rv3671c inh	RecA splice inh	GDH-TPI counter-1	Mtb FBA inh conf	GDH-TPI counter-2	others
COc1ccccc1CCn1cnc2c3cc(C)ccc3n(C)c2c1=O	46	?	i	i	i	i	+	+
Cc1cc(C)nc(NC(=O)Cc2cccs2)n1	32	i	i	i	nt	i	113	87
Cc1ccc(-c2cc(C(=O)NCc3ccccn3)c3ccccc3n2)cc1C	46.2	i	i	i	i	i	136.4	94.4
CCN(CC)Cc1c(O)ccc2c(=O)c(-c3ccccc3Cl)coc12	85	i	i	i	i	31	+	+
O=[N+]([O-])c1cnc(Nc2ccccc2)nc1Nc1ccccc1	i	i	i	i	i	i	nt	nt
CCOC(=O)CNS(=O)(=O)c1ccc2c3c(cccc13)C(=O)N2CC	59	i	i	i	i	i	46	41
Cc1ccc(O)c(C=Nc2ccc3[nH]ncc3c2)c1	42.1	i	i	i	i	i	118.4	82.8
COc1ccc2[nH]c(=O)c(-c3nnn(-c4ccccc4)n3)cc2c1	34	i	i	i	i	i	176	128
COCOc1ccc(-c2cc(=O)c3c(OCOC)cc(OCOC)cc3o2)cc1	64	i	i	i	i	i	106	64
CSC(=Nc1ccccc1)C(C#N)c1nc2ccccc2[nH]1 (stereo not given)	i	i	i	i	i	i	nt	nt
O=C1NC[C@H](Cc2ccccc2)N(C[C@H]2CCCN2C[C@H](Cc2ccccc2)N2C[C@H](Cc3ccc(O)cc3)N(CCc3ccccc3)C(=O)C2=O)C1=O	i	nt	nt	nt	nt	i	nt	nt
O=C(NCc1ccccn1)c1cc(-c2ccc(-c3ccccc3)cc2)nc2ccccc12	36.9	i	i	i	i	i	i	14.7
COc1ccc(C(=O)Oc2ccc3ccc(=O)oc3c2)cc1	i	i	i	i	i	i	nt	nt
COc1ccc(-c2oc3ccccc3c2C(=O)OCc2ccccc2)cc1	99	i	i	i	i	i	+	175
Cc1ccc(CNC(=O)CN(C(=O)C2(C)CC(=O)N=C3C=CC=CN32)c2cccc(C)c2C)cc1 (stereo not given)	110.6	i	i	i	i	i	93.1	85.7
CCOC(=O)c1c(-c2ccccc2)cn2c(C)cc(C)nc12	30	i	i	i	i	i	90	56
Cc1csc(NC(=O)c2nc3nccc(C)n3n2)n1	i	i	i	i	i	i	nt	nt
O=C(Nc1ccc([N+](=O)[O-])cc1)C1COc2ccccc2O1 (stereo not given)	i	i	i	i	i	i	nt	nt
O=C1CC(C(=O)Nc2ccccc2)C2(CCCCC2)O1 (stereo not given)	50	i	i	i	i	i	i	i
CCCCNC(=O)Cn1nc(Cc2ccncc2)c2ccccc2c1=O	i	i	i	i	i	i	nt	nt
COc1ccc2nc(-c3ccco3)c(-c3ccco3)nc2c1	i	i	i	i	i	i	nt	nt
Cc1ccc(C(=O)Nc2c(-c3ccc(Cl)cc3)[nH][nH]c2=O)cc1	i	nt	nt	nt	nt	nt	nt	nt
CCOc1ccc2nc(NCCNC(=O)CC)c(C#N)cc2c1	43	i	i	i	i	i	105	114

Assay outcomes from PubChem BioAssay.
